From PubChem BioAssay AID1851 (National Center for Advancing Translational Sciences (NCATS), 2009) come the findings set out here.

Several values for one entry are separate records, joined by “and”; a condition that tells them apart may be missing. Equal entries are not always repeated. The campaign covered roughly 16,000 compounds. About 4,000 (25%) were called active. Roughly 26% stayed inconclusive and do not appear here. The list is a sample of the results. Unmarked numbers belong to inactive results. Calls follow the shape of the dose curve; as a rule, active = well fitted curve in the direction sought with a large enough effect; inconclusive = small, poorly fitted or top-dose-only effect, or effect the other way; inactive = no such curve, though single readings can be large or run the other way.

A word on the AC50: it is the midpoint of the concentration-response curve, whichever way the signal moves.
% is scaled to controls: 0 for no effect and ±100 for the full control effect.

The target of the assay is Cytochrome P450 2C9 (Homo sapiens) (UniProt P11712). The experiment in a line: Cytochrome panel assay with activity outcomes. To be noted: recombinant CYP, pro-luciferin dealkylation, luminescence, p450-cyp2c9; series mostly up to 57.1 µM.
Cytochrome P450 2C9 (Homo sapiens), sequence (P11712 whole entry, looked up): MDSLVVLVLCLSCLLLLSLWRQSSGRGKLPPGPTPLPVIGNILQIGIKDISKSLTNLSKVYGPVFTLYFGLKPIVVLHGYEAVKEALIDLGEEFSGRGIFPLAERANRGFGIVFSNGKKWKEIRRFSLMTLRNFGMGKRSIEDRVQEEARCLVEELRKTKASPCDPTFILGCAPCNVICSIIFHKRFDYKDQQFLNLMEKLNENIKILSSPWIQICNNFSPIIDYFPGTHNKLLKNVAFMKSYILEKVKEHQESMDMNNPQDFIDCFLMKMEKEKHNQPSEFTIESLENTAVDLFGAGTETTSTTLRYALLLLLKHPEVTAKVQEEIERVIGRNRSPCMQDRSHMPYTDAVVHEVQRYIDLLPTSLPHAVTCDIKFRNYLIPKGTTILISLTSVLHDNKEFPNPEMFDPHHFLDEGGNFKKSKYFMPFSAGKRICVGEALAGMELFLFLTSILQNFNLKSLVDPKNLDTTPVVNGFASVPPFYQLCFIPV
Turning to `CN1CCN(c2nc(-c3cccnc3)nc3ccccc23)CC1`, the activity, negative = inhibition is 16.9% [at 2.29 µM]. `CCN(CC)CCNC(=O)c1cc(Br)c(N)cc1OC`: the AC50 result was “inactive”. Same read-out and setting: as for `C/C(CCc1ccc2c(c1)OCO2)=N\N=C1\NC(=O)CC(C(=O)Nc2ccccc2)S1` (stereo not given), the figure is 7.94 µM (active); as for `COc1ccccc1NC(=O)C(C/C=C(\C)Cl)C(C)=O` (stereo not given), “inactive”; as for `C=CCNC(=O)c1onc(CSc2ccc(F)cc2)c1C(=O)O`, 8.91 µM (active).

Turning to `Cn1c(-c2ccc3c(c2)OCO3)cc(=O)c2ccccc21`, the AC50 entry is “inactive”. On the same count and under the same terms, with `CCCCNc1ccc(C(=O)OCCOCCOCCOCCOCCOCCOCCOCCOCCOC)cc1` the entry was “inactive”; with `CCCN1C2=NCCCN2c2ccccc21`, “inactive”. As for `COc1cccc2[nH]c3c(N4CC(C)CC(C)C4)ncnc3c12` (stereo not given), the AC50 is 10 µM (active). Still for that read-out and setting: as for `Fc1cc2nc(-c3ccncc3)[nH]c2cc1F`, the figure is 7.94 µM (active); as for `Cc1ccc(Cl)cc1N1CCN(S(=O)(=O)c2ccc3c(c2)OCCO3)CC1`, 2.82 µM (active); as for `CCN1CC=C2C(C#N)=C(N)C(C#N)(C#N)[C@H](c3ccoc3)[C@H]2C1`, “inactive”. Still for that read-out and setting: with `CCCCSc1nc(C)cc(NC(=S)Nc2ccc(OC)cc2)n1` the entry was “inactive”; with `COC(=O)[C@@]1(Cc2ccccc2)[C@H]2c3cc(C(=O)N4CCCC4)n(Cc4c(CO)[nH]cc(C)c4=O)c3C[C@H]2CN1C(=O)c1ccccc1`, 1 µM (active); with `Cc1ccc(NC(=O)CCSc2nnc3ccccn23)cc1`, “inactive”. For `CCOC(=O)c1ccc(OC(=O)CCCCCN=C(N)N)cc1`, the AC50 result is “inactive”. For the molecule `C/C(CCN1CCCCc2nc(C)c(C)cc21)=N\O[C@@H](C)c1cn([C@H](CO)Cc2ccccc2)nn1`, the activity, negative = inhibition was 6.66% [at 11.4 µM] and -0.809% [at 11.4 µM]. For `O=S(=O)(N/N=C\c1cccn1-c1ccccc1)c1ccc2ccccc2c1`, the AC50 entry was “inactive”. The same measure, in the same setting: with `CC1(C)O[C@@H]2C[C@H]3[C@H]4C[C@H](F)C5=CC(=O)C=C[C@@]5(C)[C@@H]4[C@H](O)C[C@]3(C)[C@]2(C(=O)CO)O1` the entry was “inactive”; with `Cc1ccnc(N)c1`, “inactive”; with `O=C(Nc1cccc(-c2cn3cccnc3n2)c1)c1ccco1`, 12.6 µM (active). Consider `C[C@@H](CN1CCC(Cc2ccccc2)CC1)[C@@H](O)c1ccc(O)cc1`, for which the AC50 entry was “inactive”. The same measure, in the same setting: as for `Cc1ccc(-n2[nH]c(C)c(C=Nc3ccc4[nH]c(=O)[nH]c4c3)c2=O)cc1C`, the entry is “inactive”. Turning to `CN(C)C(=O)c1ccc(-c2nccc(NCc3ccccc3)n2)cc1`, the activity, negative = inhibition is -14% [at 2.29 µM]. In the case of `COCCCNC(=O)CN(c1ccc(OC)cc1)S(=O)(=O)c1ccc(NC(C)=O)cc1`, the AC50 is 11.2 µM (active).

For the molecule `O=C(c1csnn1)N1CCC2(CCCN(Cc3ccccc3)C2)CC1`, the AC50 entry is “inactive”. Turning to `CCOc1ccc(CCNC(=O)C2CCN(S(=O)(=O)CC)CC2)cc1OCC`, the AC50 entry was “inactive”. For `CS(=O)(=O)Nc1cccc(-c2nc(N3CCOCC3)c3ccccc3n2)c1`, the activity, negative = inhibition was -0.621% [at 2.29 µM]. As for `CC#CCCCC(=O)Nc1cc(OC)nc(OC)n1`, the AC50 is 11.2 µM (active).

Take `Fc1ccc(Nc2nc(-c3ccoc3)nc3ccccc23)cc1`: the activity, negative = inhibition is 8.98% [at 2.29 µM].

Regarding `O=C(c1cccc(F)c1)N1CCC2(CCCN(c3cccc(-c4ccccc4)c3)C2)CC1`, the concentration at half-maximal activity (AC50) was 12.6 µM (active). Consider `C[C@@H]1/C=C\CC(=O)OC[C@H](C)C(=O)N[C@@H](C)C(=O)OC1`, for which the activity, negative = inhibition was 5.57% [at 11.4 µM].

As to `CC(C)=CCC/C(C)=C/CO/N=C1/C[C@@H](O)[C@@H](O)[C@@H]2[C@H]3C(=O)N(c4ccc(F)cc4F)C(=O)[C@@H]3CC[C@@H]12`, the activity, negative = inhibition is -4.09% [at 11.4 µM]. Consider `CCOC(=O)c1c(-c2ccccc2)cn2ccccc12`, for which the AC50 is 3.55 µM (active). The same measure, in the same setting: with `Cc1ccc(-n2c(C)cc(C(=S)N3CCOCC3)c2C)cc1C` the figure was 11.2 µM (active). As to `COCCn1c(=O)c(-c2ccccc2)nc2cnc(N(C)C)nc21`, the AC50 was 20 µM (active). For the molecule `Cc1cccc(C)c1-n1c(SCC(=O)NCc2ccco2)nc2ccccc2c1=O`, the AC50 was 14.1 µM (active).

Take `N#Cc1cccc(NC(=O)N2CC[C@@]3(CCCNC3)C2)c1`: the AC50 result was “inactive”. In the case of `COc1cccc(OC)c1OCCCCN1CCCC1`, the AC50 entry was “inactive”. Same read-out and setting: as for `COc1ccc(CCn2c(=N)c(C(=O)NCc3ccco3)cc3c(=O)n4ccccc4nc32)cc1`, the figure is 20 µM (active); as for `COc1ccc(-c2nc(CSCC(=O)NCC3CCCO3)c(C)o2)cc1OC` (stereo not given), “inactive”; as for `CCn1c(N)nc2ccccc21`, “inactive”. Take `CN(C)Cc1c[nH]c2nc[nH]c(=O)c12`: the activity, negative = inhibition is 4.29% [at 11.4 µM]. For `COC(=O)[C@@H]1[C@@H]2C[C@H]3c4[nH]c5ccccc5c4CCN3C[C@@H]2CC[C@@H]1OS(=O)(=O)O`, the activity, negative = inhibition is 7.13% [at 11.4 µM]. Turning to `NC[C@@H]1O[C@H](C23CC4CC(CC(C4)C2)C3)Cc2c1ccc(O)c2O`, the AC50 result is “inactive”.

On to `COc1ccc(S(=O)(=O)Nc2ccc(S(=O)(=O)N3CCCCC3)cc2)cc1C`, for which the AC50 was 0.355 µM (active).

Regarding `O=C(CN1CCN(S(=O)(=O)c2ccccc2)CC1)NC(=O)NCc1ccccc1`, the AC50 result was “inactive”. As for `O=C(Nc1ccccc1)N1CC[C@@]2(CCCN(C(=O)c3cc(C(F)(F)F)cc(C(F)(F)F)c3)C2)C1`, the AC50 result was “inactive”. For `COC(=O)CSc1nnc(-c2ccccc2OC)n1-c1ccc(C)cc1`, the AC50 result was “inactive”. `CCOC(=O)c1c(-c2ccccc2)nc2c(C)cccn12`: the AC50 was 11.2 µM (active).

On to `O=c1[nH]c(=O)c2nc3ccccc3nc2[nH]1`, for which the AC50 entry is “inactive”.

For the molecule `C[C@@H](C(=O)NCc1nc2ccccc2[nH]1)[C@@H]1C[C@@]1(C)[C@@H](NC(=O)OCc1ccccc1)c1ccccc1`, the AC50 was 10 µM (active). Consider `Oc1cc(O)c2c(c1)O[C@H](c1ccc(O)c(O)c1)[C@@H](O)[C@@H]2c1c(O)cc(O)c2c1O[C@@H](c1ccc(O)c(O)c1)[C@H](O)C2`, for which the activity, negative = inhibition is -22.1% [at 11.4 µM]. `Cc1cccc(NC(=O)CSc2nnc(-c3ccco3)c(-c3ccco3)n2)c1C`: the AC50 was 1.78 µM (active). `CC(C)=CCC/C(C)=C/CO/N=C1/C[C@@H](O)[C@@H](O)[C@@H]2[C@@H]3C(=O)N(C[C@@H]4CCCO4)C(=O)[C@H]3CC[C@@H]12`: the activity, negative = inhibition was 9.34% [at 11.4 µM].

In the case of `COc1cccc(CNC(=O)CCNC(=O)Cn2ccc3ccccc3c2=O)c1`, the AC50 is 3.16 µM (active).

With `c1ccc(Nc2ncnc3ccc(-c4ccoc4)cc23)cc1`, the activity, negative = inhibition is 1.19% [at 2.29 µM].

For the molecule `Cc1ccccc1Cn1cc(NC(=O)CSc2nc3c(c(C(F)(F)F)n2)CCc2ccccc2-3)cn1`, the AC50 is 1.78 µM (active). With `c1ccc2nc(C3=NCCN3)ccc2c1`, the AC50 result was “inactive”. Same read-out and setting: as for `O=C1CCCc2ccccc2N1Cc1ccccc1Cl`, the figure is 10 µM (active); as for `COCCn1c(=O)c(-c2ccc(Cl)cc2)nc2cnc(Oc3ccccc3)nc21`, 7.94 µM (active). As for `CN1CCN(c2ncc3nc(-c4cccc(C#N)c4)c(=O)n(CCC#N)c3n2)CC1`, the AC50 result is “inactive”. Consider `CC[C@H](NC(C)C)[C@H](O)c1ccc(O)c(O)c1`, for which the AC50 result is “inactive”.

For `CCN(CC)CCNC(=O)c1cc(S(C)(=O)=O)ccc1OC`, the AC50 entry was “inactive”. On to `Cc1cccc(NC(NC(=O)c2cccnc2)C(Cl)(Cl)Cl)c1` (stereo not given), for which the AC50 was 2.24 µM (active). `CC[C@@]12CCCN3CCc4c(n(c5ccccc45)C(=O)C1)[C@H]32`: the AC50 entry is “inactive”. With `C=CCN1CCN(c2nc3ccccc3nc2C#N)CC1`, the AC50 was 20 µM (active). In the case of `NCCc1ccn[nH]1`, the AC50 result was “inactive”. Same read-out and setting: as for `CC1=CC(=O)N(c2cccc(C(F)(F)F)c2)C1c1ccc(Cl)cc1` (stereo not given), the figure is 12.6 µM (active).

With `CC(C(=O)Nc1cccnc1)N1C(=O)C2C3C=CC(C3)C2C1=O` (stereo not given), the AC50 entry is “inactive”. Take `Cc1ccccc1C(=O)c1cccn1CC(=O)NCc1ccco1`: the AC50 result is “inactive”. `Cn1c(SC2CCCCC2=O)nnc1-c1ccncc1` (stereo not given): the AC50 result was “inactive”.

Turning to `FC(F)(F)c1ccccc1-c1nccc(NCc2cccs2)n1`, the activity, negative = inhibition is -24.4% [at 2.29 µM].

On to `COc1ncc2nc(-c3ccc(Cl)cc3)c(=O)n(-c3ccccc3)c2n1`, for which the AC50 result is “inactive”. Same read-out and setting: as for `Cc1nc2nc(C)c(CCC(=O)NCCCN3CCN(c4cccc(Cl)c4)CC3)c(C)n2n1`, the entry is “inactive”. As for `O=C(N/N=C1/C[C@@H](O)[C@@H](O)[C@@H]2[C@@H]3C(=O)N(Cc4ccccc4)C(=O)[C@H]3CC[C@@H]12)OCc1ccccc1`, the activity, negative = inhibition is 9.14% [at 11.4 µM]. For the molecule `Nc1ccn([C@H]2O[C@H](CO)[C@@H]3[O][Sn]([c]4ccccc4)([c]4ccccc4)[O][C@H]32)c(=O)n1`, the activity, negative = inhibition is 24.8% [at 11.4 µM]. On to `CCn1nc(C)c(NC(=O)/C=C/c2cnn(C)c2C)c1C`, for which the AC50 result is “inactive”. In the case of `CNC(C)c1cc(OC)ccc1OC` (stereo not given), the AC50 entry was “inactive”. On the same count and under the same terms, with `COc1ccc(NC2=NCC(=O)N2Cc2cccs2)cc1` the figure was 14.1 µM (active). Still for that read-out and setting: as for `Cc1cccc(C(=O)NNC(=O)C(=O)NC(C)(C)C)c1`, the entry is “inactive”. As to `NCCCCCC(=O)O`, the AC50 entry is “inactive”. `O=S(=O)(O)c1ccc(-c2nnc(-c3ccccn3)nc2-c2ccc(S(=O)(=O)O)o2)o1`: the activity, negative = inhibition was -9.22% [at 11.4 µM]. As for `Cc1ccc([C@@H](O)c2cnc(C)n2Cc2ccccc2)cc1`, the activity, negative = inhibition is -18.2% [at 11.4 µM]. With `O=C(c1csnn1)N1CCC2(CC1)CN(c1ccccc1)C2`, the AC50 entry is “inactive”. On the same count and under the same terms, as for `O=C(COc1ccccc1C(=O)N/N=C\c1ccc(O)c(O)c1)N/N=C/c1ccc(O)c(O)c1`, the figure is 12.6 µM (active); as for `CO[C@]1(NC(=O)CSCC#N)C(=O)N2C(C(=O)O)=C(CSc3nnnn3C)CS[C@H]21`, “inactive”. As to `Cc1sc(NC(=O)C2CCCCC2)c(C#N)c1-c1ccccc1`, the AC50 is 15.8 µM (active). As to `O=C(O)c1nc(-c2ccccc2)[nH]c1C(=O)O`, the activity, negative = inhibition was -21.7% [at 11.4 µM].

On to `Cc1noc(C)c1-c1nccc(NCc2cccs2)n1`, for which the activity, negative = inhibition is -12.6% [at 2.29 µM].
